Bioassay records as filed in PubChem.
This is one part of a sample in which hits are shown more often than they occur.
Shiga inhibitor: Shiga toxin inhibition; Vero cells, Shiga toxin protein synthesis inhibition reporter; actives 9.2% (n = 290,000); inhibition, % at 38.7 µM; in the data active = inhibition mostly above about 28%, no sharp cut-off; inactive = mostly below about 43%; also: 0% is about no effect
NS1 inh: influenza NS1 inhibition | Potency, µM (doses to about 46.1 µM), without a hit: at the top dose activity, positive = more growth | actives 0.4% (n = 270,000) | AID 2326; calls by dose curve; also: potency is read from the fitted curve at half-maximal effect; actives are rising curves; nearly all actives have a fitted effect of over 50% in size
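A cell-based growth assay was used: compounds that relieve NS1-induced slow growth of budding yeast raise OD600. Assay medium was yeast nitrogen base with ammonium sulphate and -URA supplement, pH 6.0, with 2% galactose.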
Cycloheximide cs: counter-screen hit for Shiga toxin inhibitors, cycloheximide. cell reporter, cycloheximide protein synthesis inhibition counterscreen. max response, %. actives 12% (n = 300,000). AID 2314; in the data active = max response mostly above about 13%, no sharp cut-off; inactive = mostly below about 14%; also: read at 38.3 µM for the half of the compounds with a filed dose; 0% is about no effect
AmpC no deterg: blocks E. coli AmpC beta-lactamase in detergent-free assay; actives 0.52% (n = 330,000); P00811; AID 485341; AmpC nitrocefin hydrolysis, absorbance 480 nm, 0.0001% Triton; Potency, µM (top dose mostly 57.1 µM), inactives show top-dose activity change, negative = inhibition, usual class: inhibitors;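 also: potency is read from the fitted curve at half-maximal effect; plate controls were no compound for no effect and no enzyme for full effect; nearly all actives have a fitted effect of over 20% in size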
Target sequence (P00811 whole entry, looked up): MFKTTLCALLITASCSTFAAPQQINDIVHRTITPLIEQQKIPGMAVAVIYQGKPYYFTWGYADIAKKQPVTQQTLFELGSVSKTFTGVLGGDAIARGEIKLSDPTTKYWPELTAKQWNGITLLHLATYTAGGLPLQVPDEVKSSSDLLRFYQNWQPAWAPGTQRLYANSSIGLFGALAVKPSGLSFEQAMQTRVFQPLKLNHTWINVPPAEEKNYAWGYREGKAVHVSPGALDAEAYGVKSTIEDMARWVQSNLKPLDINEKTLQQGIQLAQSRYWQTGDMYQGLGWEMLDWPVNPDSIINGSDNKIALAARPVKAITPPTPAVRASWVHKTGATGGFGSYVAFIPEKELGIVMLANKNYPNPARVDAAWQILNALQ
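20 mM phosphate pH 7.0 + 0.01% (detergent screen) or 0.0001% Triton X-100; 5.3 nM AmpC reagent; cpd preinc 15 min RT; nitrocefin (800 uM stock) to start; A480 q20 s × 4 min; Activity was normalised to no-enzyme and no-compound control wells.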
AmpC inh detg: blocks E. coli AmpC beta-lactamase in detergent assay; actives 0.041% (n = 370,000); Potency, µM (top dose mostly 114 µM), without a hit: at the top dose activity change, negative = inhibition, actives largely listed as inhibitors; AID 485294; AmpC hydrolysis of nitrocefin, absorbance 480 nm, 0.01% Triton; P00811;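 also: potency is read from the fitted curve at half-maximal effect; 0% = no-compound wells and -100% = no-enzyme wells; nearly all actives have a fitted effect of over 25% in size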
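20 mM phosphate pH 7.0 + 0.01% (detergent screen) or 0.0001% Triton X-100; 5.3 nM AmpC reagent; cpd preinc 15 min RT; nitrocefin (800 uM stock) to start; A480 q20 s × 4 min; Activity was normalised to no-enzyme and no-compound control wells.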
Numbers without * were called inactive; i = inactive; ? = inconclusive; / = no result given; + = active, no number; [ ] = remark or other dose. Unless noted, calls follow the shape of the dose curve; as a rule, active = well fitted curve in the direction sought with a large enough effect; inconclusive = small, poorly fitted or top-dose-only effect, or another doubt; inactive = no such curve, though single readings can be large; an effect the other way counts as inactive or inconclusive.

SMILES	Shiga inhibitor	NS1 inh	Cycloheximide cs	AmpC no deterg	AmpC inh detg
Nc1c(C(=O)NC2CCCC2)c2nc3ccccc3nc2n1CC1CCCO1 (stereo unspecified)	-16	-69%	-3	170%	1%
Cc1cc2c(s1)c1cnn(Cc3ccccc3F)c(=O)c1n2C(C)C	-6	/	16	/	/
O=C(NN1C(=O)c2ccccc2C1=O)c1ccncc1	7	/	-1	-26%	4%
Cc1ccc(CNC(=O)CCCCCn2c(=O)c3sccc3n(CC(=O)Nc3ccc(C)c(F)c3)c2=O)cc1	/	/	/	/	13%
O=C(/C=C/c1ccc2ccccc2n1)c1cc(Cl)ccc1O	66*	11%	39*	-31%	-6%
CC(NC(=O)/C=C/c1ccco1)c1nc2ccccc2n1Cc1cccc(Cl)c1 (stereo unspecified)	67*	12%	54*	-10%	-2%
Cc1ccc2c(C)c(C(=O)N3CCN(C4CCS(=O)(=O)C4)CC3)oc2c1C (stereo unspecified)	-13	-16%	18*	157%	2%
Cc1ccc(S(=O)(=O)NC(=O)Nc2ccc(N(C)C)cc2)cc1	54*	-12%	55*	-42%	-14%
Cc1ccc(OCCN(C)C(=O)C2CCC(=O)N(CCCN3CCOCC3)C2)cc1 (stereo unspecified)	-5	15%	1	25%	?
CC(NC(=O)c1ccc2nc(Cc3ccccc3)oc2c1)c1ccccc1 (stereo unspecified)	/	/	/	/	12%
CNc1cc(Cl)nc(SC)n1	18	5%	1	-2%[2.29 µM]	-2%
NC(N)=NN=C1CCC(c2ccccc2)CC1 (stereo unspecified)	-5	-6%	-2	-11%	-4%
CC(C)[C@H]1COC(c2cccc([N+](=O)[O-])c2)=N1	i	/	14	/	/
COc1cc(C2Nc3ccc4ccccc4c3C3=C2C(=O)CC(C)(C)C3)ccc1OC(C)C(=O)O (stereo unspecified)	29	11%	13	-10%	2%
C=CCn1c(C)nc2c(cnn2-c2ccccc2)c1=O	19	-4%	14*	-3%	-7%
C/C(=N/NC(=O)c1cccs1)c1ccco1	95*	10%	56*	1%	5%
O=C(COC(=O)CNS(=O)(=O)c1ccc(F)c(F)c1F)NCCc1ccccc1	49*	16%	46*	-20%	-3%
O=C(COC(=O)c1ccccc1Br)NCc1ccccc1	38	5%	24*	-28%	3%
N#Cc1ccccc1OCC(=O)NCC(c1cccs1)N1CCOCC1 (stereo unspecified)	-4	3%	-3	5%	2%
COc1cccc(OCc2nc(-c3cccc([N+](=O)[O-])c3)no2)c1	46	/	25*	-25%	-3%
Cc1ccc(C2=NN(S(=O)(=O)c3ccccc3)C(c3ccco3)C2)cc1 (stereo unspecified)	/	/	/	-33%	10%
Cc1oc(-c2cccc(Br)c2)nc1CN1CCC(C(=O)NCc2ccccc2)CC1	/	/	/	/	0%
O=C(CSc1nnnn1-c1ccc(Cl)cc1)NC(=O)Nc1ccc2c(c1)OCCO2	72*	-7%	29*	?	?
Cc1c(C(=O)N(C)C)sc2c1c(=O)n(-c1ccc(Cl)c(Cl)c1)c(=O)n2Cc1ccc(F)cc1	/	/	/	/	7%
COc1ccc(C(=O)CN2Cc3ccccc3C2=N)cc1	88*	5%	30*	-22%	3%
SMILES	Shiga inhibitor	NS1 inh	Cycloheximide cs	AmpC no deterg	AmpC inh detg
Cc1ccc(-c2ccc(CCC(=O)O)n2NC(=O)c2ccc([N+](=O)[O-])cc2)cc1	-5	-3%	0	-15%	6%
O=C(CN(Cc1ccco1)C(=O)c1ccc(F)cc1)Nc1ccccc1Br	/	/	/	-25%	/
CCCCc1ccc(NC(=O)C2(C)Cc3ccccc3C(=O)O2)cc1 (stereo unspecified)	/	/	/	/	5%
COc1cccc(NC(=O)Nc2ccc3nsnc3c2)c1	97*	-33%	31*	?	1%
COCC(C)NCc1ccc(OC)c(Br)c1 (stereo unspecified)	-17	/	-5	-4%	-10%
Cc1ccc(-c2nc(CN3CCN(C(=O)C4CCCO4)CC3)cs2)cc1 (stereo unspecified)	2	13%	14*	140%	9%
CC(C)CC(=O)Nc1cccc(-c2nc3ccccc3[nH]2)c1	16	10%	14*	-30%	1%
O=C(Nc1ccncc1)c1ccccc1Cl	37*	1%	13	-6%	-6%
O=[N+]([O-])c1ccc(/C=N/NC(=S)Nc2ccc(Cl)cc2Cl)s1	22	-153%	11	14µM*	-4%
O=C(COc1ccccc1Cl)NC(=S)Nc1ccccc1N1CCCC1	24	13%	2	-47%	-3%
O=C(NCCc1ccccc1)c1cccs1	50	-59%	29*	-23%	?
COc1ccccc1OCCCC(=O)Nc1ccc(N2CCOCC2)cc1	10	/	13*	29%	?
Cc1cc2ccccc2n1CCNC(=O)c1cccs1	32*	?	17*	5%	?
CCOC(=O)c1cc(-c2ccccc2)n(-c2cccc(C(=O)Nc3cccc(C)c3)c2)c1C	/	/	/	/	11%
Cc1cc(C)c(S(=O)(=O)/N=C2/C=C(Sc3ncn[nH]3)C(=O)c3ccccc32)cc1C	48*	/	33*	-57%	-9%
CC1CCc2onc(C(=O)N3CCN(c4cccc(C(F)(F)F)c4)CC3)c2C1 (stereo unspecified)	/	/	/	/	4%
CN(Cc1nc2c(s1)CCCC2)C(=O)CCc1nnc(-c2ccccc2)o1	61*	-3%	23*	47%	-7%
O=C(NNC(=S)Nc1cccc2ccccc12)c1cccc(Br)c1	-13	-50%	11	-45%	-4%
O=C(/C=C/c1ccccc1)Nc1ccc(C(=O)N2CCCCC2)cc1	44*	-5%	14	-2%	0%
CC(=O)CSc1ncnc2c1oc1ccccc12	23	-9%	12*	-8%	?
COc1cccc(CN(C)C(=O)CSc2nc3ccccc3[nH]2)c1OC	46*	-5%	26*	-5%	-7%
CCCOc1ccc(/C(O)=C2/C(=O)C(=O)N(CCCn3ccnc3)C2c2ccco2)cc1 (stereo unspecified)	28	10%	28*	-23%	-6%
O=C(Nc1cccnc1)Nc1ccccc1Cl	93	-13%	26*	-19%	3%
COc1cc(-c2nn3c(-c4ccco4)nnc3s2)cc(OC)c1OC	33	3%	-2	-10%	-11%
CCc1cccc(NC(=O)CNC(=O)N2CC(=O)Nc3ccccc32)c1	-2	-10%	26*	-17%	1%
O=C(COc1ccc(Cl)cc1Cl)N(c1ccccn1)C1CCCCC1	32	-28%	30*	10%	-6%
COc1ccc(Br)cc1C1NC(c2ccc3c(c2)OCO3)=CC(c2cc(Cl)ccc2O)N1 (stereo unspecified)	90*	/	45*	/	/
CCOc1ccccc1C(=O)Nc1ccccc1-c1ccccc1	-7	-8%	-4	-11%	-10%
O=C(NCCN1C(=O)S/C(=C/c2ccccc2)C1=O)C1CCCN1C(=O)c1cccs1 (stereo unspecified)	0	-6%	-3	-14%	-7%
